Compounds without any hit were thinned out: in the full panel of roughly 83,000, 20% have a hit.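 How to read the values: 0–100, growth inhibition (40 = 60% inhibited); 0, no net growth; -100 to 0, cell death (-40 = 40% of starting cells died; -100 = all dead).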 Values without a mark were called inactive. The source made the active and inactive calls. How the source made its calls: active means growth percent below 10; inactive means the rest.
Assays:
Test in all cases: NCI-60 one-dose screen, 48 h (100 = growth as untreated, 0 = no growth, -100 = all killed)
Conditions in all cases: 10 µM unless noted
[1] = test system: NCI-H23 lung
[2] = test system: NCI-H226 lung
[3] = test system: NCI-H322M lung
[4] = test system: HOP-62 NSCLC
[5] = test system: NCI-H460 lung
[6] = test system: HOP-92 NSCLC
[7] = test system: NCI-H522 lung
[8] = test system: A549/ATCC NSCLC
[9] = test system: 786-0 renal
[10] = test system: COLO 205 colon
[11] = test system: DU-145 prostate
[12] = test system: K-562 leukemia
[13] = test system: MALME-3M melanoma
[14] = test system: MDA-MB-231 breast
[15] = test system: RXF 393 renal
[16] = test system: SF-268 CNS
[17] = test system: SF-295 CNS
[18] = test system: SF-539 CNS
[19] = test system: UACC-257 melanoma
[20] = test system: M14 melanoma

| Structure (SMILES) | growth [1] [%] | growth [2] [%] | growth [3] [%] | growth [4] [%] | growth [5] [%] | growth [6] [%] | growth [7] [%] | growth [8] [%] | growth [9] [%] | growth [10] [%] | growth [11] [%] | growth [12] | growth [13] | growth [14] [%] | growth [15] | growth [16] [%] | growth [17] [%] | growth [18] [%] | growth [19] [%] | growth [20] [%] |
| --- | --- | --- | --- | --- | --- | --- | --- | --- | --- | --- | --- | --- | --- | --- | --- | --- | --- | --- | --- | --- |
| C=C(C)[C@@H]1CC[C@]2(C(=O)N3CCN(C)CC3)CC[C@]3(C)[C@H](CC[C@@H]4[C@@]5(C)CCC(=O)C(C)(C)[C@@H]5CC[C@]43C)[C@@H]12 | 89.9 | 88.5 | 91.5 | 86.4 | 21 | 52.8 | 85.1 | 85.1 | 71.1 | 72.4 | 82.8 | 60.5% | 89% | 79.4 | 80.5% | 77.2 | 103 | 73.9 | 101 | 94.7 |
| OC(c1ccccc1)c1ccccn1 (stereo not given) | 107 | 97.8 | 102 | 104 | 107 | 94.4 | 84.6 | 77.1 | 97.2 | 108 | 110 | 94.3% | 113% | 105 | 104% | 102 | 101 | 97.7 | 90.5 | 96.1 |
| O=C1CCCN1c1cccc2cccnc12 | 92.9 | 98.8 | 102 | 94.4 | 102 | 103 | 96 | 99 | 97.5 | 108 | 111 | 96.4% | 109% | 99 | 102% | 97.9 | 102 | 98.9 | 102 | 103 |
| CC(=O)CCSc1ccc(OC(C)=O)cc1 | 100 | 101 | 103 | 98 | 106 | 79.8 | 82.3 | 88.3 | 100 | 116 | 108 | 96.1% | 115% | 91.7 | 109% | 96.4 | 105 | 97.3 | 88.1 | 103 |
| Cc1cn(-c2cc(C(=O)Nc3cccc(C#Cc4cccc5[nH]nc(N)c45)c3)cc(C(F)(F)F)c2)cn1 | 44.1 | 33.1 | 68.4 | 45.1 | 40.6 | 26.4 | 51.7 | 63.2 | 66.7 | 13.8 | 72.5 | 5.16% (active) | -12% (active) | 29.8 | 1.89% (active) | 58.6 | 67.2 | 25.3 | 18.1 | 11.5 |
| Cc1cc(C(=O)Nc2ncnc3nc[nH]c23)no1 | 101 | 92.3 | 90.6 | 92.6 | 106 | 102 | 94.3 | 100 | 103 | 104 | 108 | 87% | 105% | 105 | 107% | 99.7 | 99.3 | 96.9 | 112 | 99 |
| Cn1/c(=N/NC(N)=S)ccc2ccccc21 | 94.9 | 88.9 | 82.4 | 98.6 | 108 | 109 | 88.9 | 97.7 | 104 | 114 | 103 | 46.4% | 90.8% | 87.7 | 102% | 91.8 | 89.5 | 97.8 | 70 | 86.4 |

— PubChem BioAssay (NCI)
